From PubChem BioAssay
B2AR ag – human beta-2 adrenergic receptor agonism by FAP | P07550 | Am2.2-beta2AR cells, FAP receptor internalization, flow cytometry | response, % (concentration not given with the values) | 340,000 tested, 0.43% active | AID 504454;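 active means response above a set limit, near 3 SD of response in nonfluorescent compounds, cut at about 42% in these data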
Target sequence (P07550 whole entry, looked up): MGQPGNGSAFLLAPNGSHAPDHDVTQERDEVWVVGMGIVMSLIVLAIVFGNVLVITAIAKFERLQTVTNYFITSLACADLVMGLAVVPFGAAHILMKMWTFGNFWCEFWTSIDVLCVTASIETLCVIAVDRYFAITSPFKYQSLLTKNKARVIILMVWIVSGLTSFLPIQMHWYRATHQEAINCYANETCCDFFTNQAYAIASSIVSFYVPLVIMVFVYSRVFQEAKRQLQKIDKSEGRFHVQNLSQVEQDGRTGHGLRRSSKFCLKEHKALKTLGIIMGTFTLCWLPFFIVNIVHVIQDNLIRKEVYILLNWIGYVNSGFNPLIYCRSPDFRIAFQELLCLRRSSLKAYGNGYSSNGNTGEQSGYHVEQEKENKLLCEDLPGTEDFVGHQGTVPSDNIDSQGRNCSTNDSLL
Granule exo inh – lytic granule exocytosis inhibition. TALL-104 LAMP-1 surface exposure, flow cytometry; cells stimulated with thapsigargin and PMA. inhibition, % at 10 µM. 360,000 tested, 0.66% active. AID 651702;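 active means inhibition above about 55%, limit read from the data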
NadD inh – blocks S. aureus nicotinate mononucleotide adenylyltransferase | 360,000 tested, 0.78% active | inhibition, % at 20 µM | AID 602399 | purified NadD enzyme, colorimetric absorbance read-out; in the data active means inhibition above about 26%
GRK2 inh – blocks RNA aptamer binding to human GRK2; P25098; bead flow cytometry, FAM-aptamer displacement from GRK2; inhibition of aptamer binding, % at 10 µM; 330,000 tested, 0.59% active; AID 488847;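 active means inhibition of aptamer binding above 40%, roughly 3 SD of noise, on plates passing a quality check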;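 further: median bead fluorescence of bound FAM aptamer so fluorescent compounds give negative values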
PP1 inh – blocks human PP1-alpha phosphatase, a PP5 counter-screen; P62136; purified PP1alpha, OMFP fluorescence; inhibition, % at 6.7 µM; 320,000 tested, 0.9% active;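 active means inhibition above the mean inhibition of all tested compounds plus 3 SD, computed separately for each screening campaign, cut at about 15% in these data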
NadD conf – confirmation of Staphylococcus aureus NadD inhibitors | shares compounds with NadD inh | purified S. aureus NadD, colorimetric enzyme assay | inhibition, % at 20 µM | 2,000 tested, 13% active | AID 624309; in the data active means inhibition mostly above about 42%, no sharp cut-off; inactive means mostly below about 42%
An asterisk follows results filed as active. This is a sample that favours compounds with a hit; in the whole collection about 2.9% have one here.

Results for Cn1c(-c2c(N)n(CCCc3ccccc3)c3nc4ccccc4nc23)nc2ccccc21 ?
B2AR ag: -35.5; Granule exo inh: 6.1; NadD inh: 35.1*; NadD conf: 10.3

Results for Cc1ccc(NC(=O)CC2Nc3ccccc3NC2=O)cc1Cl (centres undefined) ?
B2AR ag: 9.1; Granule exo inh: -0.1; NadD inh: 31.4*; NadD conf: 14.0

Results for CC[C@]1(C(=O)OC)[C@H]2C(=O)N(Cc3ccccc3)C(=O)[C@H]2[C@H]2CN=C(SC)N21 ?
B2AR ag: 0.7; Granule exo inh: -2.5; NadD inh: -2.3; GRK2 inh: 3.0

What do the screens show for `NC(=S)N/N=C/c1ccc(-c2cc(Cl)cc(Cl)c2)o1`?
B2AR ag: 5.4; Granule exo inh: -1.0; NadD inh: 38.3*; GRK2 inh: 1.0; PP1 inh: 2.1; NadD conf: 17.0

How did COc1cc(/C=C/C(=O)c2ccc(C)c([N+](=O)[O-])c2)cc(OC)c1O do in these assays?
B2AR ag: 22.2; Granule exo inh: 1.2; NadD inh: 2.3; GRK2 inh: 2.0; PP1 inh: 1.3

Results for N#C/C(C(=O)NCc1ccccc1)=C1/N=C(NC(=O)c2ccco2)c2ccccc21 ?
B2AR ag: 6.8; Granule exo inh: 24.6; NadD inh: 4.5; GRK2 inh: 1.0; PP1 inh: -2.1

What do the screens show for `NC(=S)N/N=C/c1ccc(-c2cc(Cl)ccc2Cl)o1`?
B2AR ag: 0.0; Granule exo inh: 11.4; NadD inh: 42.5*; GRK2 inh: 1.0; PP1 inh: 2.2; NadD conf: 26.5

What do the screens show for `CN(C)S(=O)(=O)N1CCN(c2ccc([N+](=O)[O-])c(NC3CC3)c2)CC1`?
B2AR ag: -0.6; Granule exo inh: -5.2; NadD inh: -0.9; GRK2 inh: 0.0; PP1 inh: -6.7

What do the screens show for `COc1ccc(COc2cc(-c3cccc(OC)c3)nc3ccc(NC(=O)c4ccc(Cl)cc4)cc23)cc1`?
B2AR ag: -8.8; Granule exo inh: -5.5; NadD inh: 59.1*; GRK2 inh: 0.0; PP1 inh: -1.4; NadD conf: 10.6

How did Cc1ccccc1CSCC(=O)c1c(N)n(CC(C)C)c(=O)n(C)c1=O do in these assays?
B2AR ag: 5.3; Granule exo inh: 2.3; NadD inh: -5.9; GRK2 inh: 1.0; PP1 inh: -1.6

Results for COc1ccccc1/C=C/C=c1\sc2nc(=O)c(Cc3ccccc3)nn2c1=O ?
B2AR ag: 6.3; Granule exo inh: 3.0; NadD inh: 37.1*; GRK2 inh: 5.0; PP1 inh: 7.4; NadD conf: 18.6

How did COc1ccc(S(=O)(=O)N2CCC(C(=O)N3CCCCC3)CC2)cc1Cl do in these assays?
B2AR ag: -4.8; Granule exo inh: -1.3; NadD inh: -1.5; GRK2 inh: 0.0; PP1 inh: -5.5

Results for CCOC(=O)c1c(NC(=O)CSc2nnc(-c3c[nH]c4ccccc34)n2C)sc2c1CCCC2 ?
B2AR ag: 20.8; Granule exo inh: 11.6; NadD inh: 33.0*; GRK2 inh: 2.0; PP1 inh: 1.1; NadD conf: 24.6

What do the screens show for `CCN(CC)C(=O)c1ccc(S(=O)(=O)c2ccccc2)cc1`?
B2AR ag: 1.1; Granule exo inh: 0.7; NadD inh: -6.4; GRK2 inh: 0.0; PP1 inh: -0.8

What do the screens show for `Cn1cnc(C(=O)NCc2ccc(CNC(=O)OC(C)(C)C)cc2)c1C(=O)NCc1ccc(CNC(=O)OC(C)(C)C)cc1`?
B2AR ag: 3.2; Granule exo inh: 5.3; NadD inh: 32.9*; GRK2 inh: 4.0; NadD conf: 26.6

How did O=C(c1ccc([N+](=O)[O-])s1)N1CCN(c2ncccn2)CC1 do in these assays?
Granule exo inh: 1.2; NadD inh: -7.6

What do the screens show for `Oc1ccc(C[C@H]2CNC(=S)N2CC2CCCN2C[C@H](Cc2ccccc2)N2C[C@H](Cc3ccc(O)cc3)N(CC3CCCCC3)C2=S)cc1` (some centres undefined)?
Granule exo inh: 14.9; NadD inh: 53.4*; NadD conf: 19.5

What do the screens show for `C=CCn1c(SCC(=O)Nc2ccccc2C)nnc1-c1ccncc1`?
B2AR ag: 6.9; Granule exo inh: -0.9; NadD inh: 48.7*; GRK2 inh: 1.0; PP1 inh: -0.5; NadD conf: 6.3

How did COc1ccc(C2C(C(=O)c3ccc(C)o3)=C(O)C(=O)N2Cc2cccnc2)cc1 (centres undefined) do in these assays?
B2AR ag: -4.8; Granule exo inh: -6.6; NadD inh: -4.3; GRK2 inh: 8.0; PP1 inh: -0.8
